The values below come from the OligoGym collection.
Note: reference of the scale not given here.

In the first test the target is NARF. Nature of the test: pooled miR-30 sensor sort-seq; sequence = guide strand. The settings on record: shRNA.
Turning to TGAGGTATCACATTTCTTGTTA, the sensor-assay potency score (higher = more potent) was -0.0479.

On to TTGAACAGCTCCTTGGCCGCAT, for which the sensor-assay potency score (higher = more potent) was found to be 0.2.

TATTTGAGCAATTTCACCTGAT displayed a sensor-assay potency score (higher = more potent) of 0.609.

A further test concerns the target NAT8L. Described as above. The settings on record: shRNA.
The sequence TTAACAAAATCTGAGCTGCAAG displayed a sensor-assay potency score (higher = more potent) of -1.08.

In the case of TCTTAGGGTACAAACTACCGTT, the sensor-assay potency score (higher = more potent) was -0.674.

For TTGGCGATGCCCTTGCCTCGGA, the sensor-assay potency score (higher = more potent) is -0.817.

Take TTCTCTGTCCCTTCGCTCGCTT: the sensor-assay potency score (higher = more potent) was -0.787.

The sequence TGAGTCCACAGACATCCGCAGC came in with a sensor-assay potency score (higher = more potent) of -1.61.

TAACTTATTAGAAAATGTGTTG: the sensor-assay potency score (higher = more potent) was -0.872.

TACAGTCTACAAAACTCCCATC returned a sensor-assay potency score (higher = more potent) of -1.25.

As for TTGTCCTCCTCGTGGGCCCGTG, the sensor-assay potency score (higher = more potent) was -1.12.

For the sequence TAGCGGTGGTAGCGGACCTGGA, the sensor-assay potency score (higher = more potent) is -1.68.

In the case of TTGTGCACCACGGCGAACTCCA, the sensor-assay potency score (higher = more potent) was -0.938.

In turn, TGCCTCGGAAACGTGAGTCCAC showed a sensor-assay potency score (higher = more potent) of -0.669.

Take ATCCGCAGCAGCTCCACCGTGT: the sensor-assay potency score (higher = more potent) is -0.56.
